The values below come from PubChem BioAssay (EPA / NIEHS).

The term AC50 denotes the concentration at which the activity in the assay is half-maximal.

Calls of active or inactive are those of the source. The calls were made as follows: active = hit-call score of the fitted dose curve at least 0.9, where 1 is the maximum; inactive = score below 0.9.

Read-out in this test: Matrix Metallopeptidase 1 (MMP1), MMP1 (gene 4312)
The experiment in a line: BSK_BE3C_MMP1: BioMAP Diversity Plus: BE3C Assay for Matrix Metallopeptidase 1 (MMP1) Biomarker Activity (AID 2283024). Particulars: primary human bronchial epithelial cells; actives raise or lower the signal. The method in brief: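 Human bronchial epithelial cells (BE3C system) exposed to compound for 24 h; MMP1 then quantified by ELISA. Activity was fitted in both directions relative to DMSO.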
For `Cc1cccc2ccccc12`, the outcome was inactive.
Same read-out and setting: the same measure for `CCO[Si](CCCNC(N)=O)(OCC)OCC`: “inactive”.
For the compound `Clc1ccccc1C(c1ccccc1)(c1ccccc1)n1ccnc1`, the AC50 was 11.8 µM (active).
Take `c1ccc2n[nH]nc2c1`: the outcome was inactive.
As to `Cc1ccc(C(C)C)cc1`, the result was inactive.
As for `NC(=O)c1nc(-c2cccc(-c3cc(F)ccc3OCC(F)(F)C(F)(F)F)c2)n[nH]1`, the AC50 was 36.5 µM (active).
Still for that read-out and setting: the same measure for `NCc1cccc(C2CCN(C(=O)c3ccc(C#Cc4ccccc4F)o3)CC2)c1`: 28.2 µM (active).
Regarding `CCCCOC(=O)CC(CC(=O)OCCCC)(OC(C)=O)C(=O)OCCCC`, the outcome was inactive.
With `CN(C)c1ccc(C(=C2C=CC(=[N+](C)C)C=C2)c2ccc(N(C)C)cc2)cc1`, the AC50 is 0.938 µM (active).
As for `CCCCCCCC[Si](OCC)(OCC)OCC`, the outcome was inactive.
As for `Cc1occc1C(=O)Nc1ccc(C(=O)N2CCC(F)(F)/C(=C\C(=O)N3CCC(N4CCCCC4)CC3)c3ccccc32)cc1`, the outcome was inactive.
Turning to `Cc1c2ccccc2c(C)c2c1ccc1ccccc12`, the AC50 is 20 µM (active).
`O=C=NCCCCCCN=C=O`: the result was inactive.
For the compound `Cc1oc2c(NC(=O)c3c(Cl)cccc3Cl)cccc2c1C(C)(C)O`, the AC50 was 14.3 µM (active).
For the compound `CCCCCCCCCCCC[N+](C)(C)C`, the AC50 was 18 µM (active).
For `O=CCCCC=O`, the outcome was inactive.
On to `CC[C@H](NC(=O)c1cc(F)ccc1NS(=O)(=O)c1cccc2cccnc12)c1ccccc1`, for which the outcome was inactive.
Still for that read-out and setting: the same measure for `CC(C)(C)c1cc(/C=C2\SC(N)=NC2=O)cc(C(C)(C)C)c1O`: “inactive”.
For `CCCCCCCCCC(=O)O`, the outcome was inactive.
Consider `CC(C)(C)c1csc(-c2cc3cc(OCc4ccccc4CC(=O)O)ccc3o2)n1`, for which the AC50 was 8.45 µM (active).
Take `CCN(Cc1cccnc1)C(=O)c1cccc(Cl)c1[C@]1(C)C(=O)N(Cc2ccc(OC)cc2OC)c2ccc(Cl)cc21`: the outcome was inactive.
On the same count and under the same terms, the same measure for `O=C1O[C@H]([C@@H](O)CO)C(O)=C1O`: “inactive”.
Same read-out and setting: the same measure for `CN1C(=O)CC[C@H]1c1cccnc1`: “inactive”; for `Cc1cn([C@H]2C[C@H](N=[N+]=[N-])[C@@H](CO)O2)c(=O)[nH]c1=O`: “inactive”.
In the case of `O=c1ccc2ccccc2o1`, the result was inactive.
As to `COc1cc(C(=O)NC2CCN(C)CC2)ccc1Nc1ncc2c(n1)N(C1CCCC1)CC(F)(F)C(=O)N2C`, the AC50 was 7.76 µM (active).
As for `CC(O)CC(C)(C)O` (configuration not stated), the result was inactive.
With `CC(=O)N1CCN(c2ccc(OC[C@H]3CO[C@](Cn4ccnc4)(c4ccc(Cl)cc4Cl)O3)cc2)CC1`, the result was inactive.
Take `O=c1[nH]sc2ccccc12`: the AC50 was 26 µM (active).
The same measure, in the same setting: the same measure for `CC/C(=C(/CC)c1ccc(O)cc1)c1ccc(O)cc1`: 35.1 µM (active).
Take `CCCCCc1ccc(N)cc1`: the result was inactive.
For `CN(C)C(=O)C1(N2CCCCC2)CCN(CC[C@@]2(c3ccc(Cl)c(Cl)c3)CN(C(=O)c3ccccc3)CCO2)CC1`, the AC50 is 29.1 µM (active).
For the compound `O=C(O)c1ccccc1C(=O)OCc1ccccc1`, the result was inactive.
As for `CCCC(=O)OCCC(C)C`, the result was inactive.
Turning to `CN(C[C@@H](CC[N+]12CCC(C3CCCCC3)(CC1)CC2)c1ccc(Cl)c(Cl)c1)C(=O)c1cc(C(F)(F)F)cc(C(F)(F)F)c1`, the AC50 is 23.5 µM (active).
`CCN(Cc1cccc(S(=O)(=O)O)c1)c1ccc(C(=C2C=CC(=[N+](CC)Cc3cccc(S(=O)(=O)O)c3)C=C2)c2ccccc2S(=O)(=O)[O-])cc1`: the outcome was inactive.
With `O=C(O)Cc1cc(I)c(Oc2ccc(O)c(I)c2)c(I)c1`, the AC50 is 6.29 µM (active).
